Hits are enriched below; roughly 2.4% of the tested compounds scored in any of these assays.
D2 antag – antagonizes the human D2 dopamine receptor; P14416; inhibition, % at 10 µM; HEK293 TREx D2 cells, calcium flux, dopamine EC80; 340,000 tested, 2% active; in the data active = inhibition above about 30%; inactive = below that, where a call was filed; note: 0% is about no effect
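Calcium flux kinetic readout in an inducible HEK293 TREx D2 line plated overnight at 30 C. After 180 s compound exposure, an EC80 dopamine challenge follows with another 180 s kinetic read to detect antagonism.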
D2 PAM-1 – positively modulates the human D2 dopamine receptor allosterically; P14416; HEK293 T-REx D2, calcium flux, EC20 dopamine potentiation; potentiation, % at 10 µM; 340,000 tested, 0.34% active;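 active = potentiation over 3 SD above the plate norm, cut at about 30% in these data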; note: 0% is about no effect
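Tetracycline-induced Hek293 Trex D2 cells, force-coupled to calcium, loaded with no-wash calcium dye. Compound added with 180 s kinetic read for agonism, then EC20 dopamine and a further 180 s read for potentiation.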
D2 ag-1 – D2 dopamine receptor (human) agonism; P14416; HEK293 T-REx D2 cells, calcium flux agonist mode; activation, % at 2 µM; 340,000 tested, 0.53% active;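 active = activation over 3 SD above normal in the single-dose calcium agonist read, cut at about 30% in these data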; note: 0% is about no effect
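Agonism is scored from calcium flux in a force-coupled, inducible HEK293 cell line expressing D2, read kinetically for 180 s after compound addition against dopamine controls.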
D2 ag-2 – activates the human D2 dopamine receptor | DiscoveRx PathHunter D2 beta-arrestin, luminescence, 90 min; 100% = 57 uM dopamine signal | activation, % (no concentration beside the values) | 360,000 tested, 0.084% active; in the data active = activation above about 40%; inconclusive = between about 15% and that limit
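Agonist mode: compounds alone added to overnight-plated D2 PathHunter cells for 90 min at 37 C, with 57 uM final dopamine (EC100) defining full response. Beta-arrestin recruitment detected by chemiluminescent reagent, read after 1 h at ambient temperature.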
D2 PAM-2 – positive allosteric modulators of human D2 dopamine receptor; 360,000 tested, 0.23% active; DiscoveRx D2 beta-arrestin cells, luminescence, 90 min; 100% = 57 uM dopamine signal; AID 624464; potentiation, % (test concentration not listed); in the data active = potentiation above about 50%; inconclusive = mostly about 30% to 49%
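PathHunter D2 cells, attached overnight at 37 deg C, received compound in DMSO plus dopamine at EC20 (50 nM final) for 90 min at 37 deg C. Beta-arrestin recruitment was read as luminescence after 1 h with detection reagent at ambient temperature.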
D3 arrestin ag – confirmation of human D3 dopamine receptor agonists, beta-arrestin. shares compounds with D2 ag-1. AID 720506. Potency, µM (series often up to 76.9 µM), for the others: top-dose activation, usual class: activators. DiscoveRx D3 beta-arrestin cells, luminescence, 90 min. 2,300 tested, 4% active;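 note: potency is the fitted concentration of half-maximal effect; 100% = dopamine control response; nearly all actives have a fitted effect of over 70% in size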
Target sequence (P35462 whole entry, looked up): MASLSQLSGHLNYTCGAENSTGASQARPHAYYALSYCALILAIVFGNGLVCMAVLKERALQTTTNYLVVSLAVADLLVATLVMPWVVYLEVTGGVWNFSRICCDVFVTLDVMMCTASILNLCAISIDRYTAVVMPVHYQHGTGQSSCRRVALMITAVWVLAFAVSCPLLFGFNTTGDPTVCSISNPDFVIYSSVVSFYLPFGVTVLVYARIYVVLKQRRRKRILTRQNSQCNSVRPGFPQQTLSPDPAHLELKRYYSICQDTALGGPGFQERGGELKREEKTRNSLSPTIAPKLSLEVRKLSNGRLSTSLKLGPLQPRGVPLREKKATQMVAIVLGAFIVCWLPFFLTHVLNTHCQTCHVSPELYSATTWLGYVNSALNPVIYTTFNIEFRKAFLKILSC
D2 ag-3 – D2 receptor agonism, beta-arrestin counterscreen; shares compounds with D2 ag-1; DiscoveRx PathHunter D2 beta-arrestin, luminescence, 90 min; response scale: percent relative to full dopamine signal; Potency, µM (titrated, usually from 76.9 µM), for inactives: top-dose activation, most hits filed as activators; 2,300 tested, 5.9% active; note: potency is the fitted concentration of half-maximal effect; % of control where 0% means no effect; nearly all actives have a fitted effect of over 70% in size
* marks the source's active call; other numbers are inactive results; u = inconclusive; x = no result given. Unless noted, calls come from the whole dose curve; as a rule, active = well fitted activation curve with a large enough effect; inconclusive = small, poorly fitted or top-dose-only effect; inactive = flat fitted curve, though single readings scatter.

SMILES | D2 antag | D2 PAM-1 | D2 ag-1 | D2 ag-2 | D2 PAM-2 | D3 arrestin ag | D2 ag-3
Cc1cccc(N2CCN(S(=O)(=O)c3ccc(-c4cc(C(F)(F)F)on4)s3)CC2)c1C | x | 11 | 0 | x | x | x | x
CCCc1noc(-c2ccc(NCc3ccc(C)cc3)c([N+](=O)[O-])c2)n1 | x | x | 2 | x | x | x | x
COc1ccc(CNC(=O)c2cc3c(=O)n4cccc(C)c4nc3s2)cc1 | x | 23 | -1 | x | x | x | x
OC(COc1ccc(Cl)cc1)CN1CCN(c2ccccc2)CC1 (stereo not given) | 71* | -25 | 19 | 2 | -16 | u | 2%
Cc1ccc(C)c(NC(=O)CCCN2C(=O)C(c3ccccc3)Oc3cccnc32)c1 (stereo not given) | x | 3 | 1 | x | x | x | x
Cc1ccc(Cn2cc(C(=O)c3ccc4c(c3)OCO4)c(=O)c3cc(C)ccc32)cc1 | x | -5 | -1 | x | x | x | x
CN(C)c1ccc(/C=C/c2ccc3ccccc3n2)cc1 | -24 | 6 | 24 | -1 | -1 | x | x
COc1cccc(CNC(=O)CCC2CCCN(C(=O)c3cc(C)on3)C2)c1 (stereo not given) | 15 | -2 | 0 | -2 | -4 | x | x
COc1ccc(/C=N/NC(=O)c2nnn(-c3nonc3N)c2CN(C)C2CCCCC2)cc1 | -3 | -18 | 56* | -1 | -27 | 0% | -4%
CC1C(=O)N(Cc2ccc([N+](=O)[O-])cc2)c2ccccc2N1C(=O)c1c(F)cccc1F (stereo not given) | -6 | -4 | -1 | 4 | 8 | x | x
CCN(CC)C(=O)c1cc(S(=O)(=O)N2CCCCC2)c[nH]1 | 33* | -12 | 1 | 2 | -5 | x | x
N#Cc1c2c(c(Nc3ccc(O)cc3)n3c1nc1ccccc13)CCC2 | 14 | 17 | -1 | u | 68* | x | x
CCCC1=Nc2cc(C(=O)NCc3ccccc3)ccc2Sc2ccccc21 | x | 3 | 1 | x | x | x | x
CC1(C)CC(=O)C=C(/C=C/c2ccccc2)C1 | -7 | 10 | -2 | -4 | -15 | -5% | 0%
CNc1oc(-c2cccs2)nc1C#N | x | x | x | 0 | 9 | x | x
O=S(=O)(CCc1nc2ccccc2s1)c1ccc(Cl)cc1 | -8 | 0 | 0 | 2 | 7 | x | x
Cc1cc(C)nc(/N=C(\N)Nc2ccc([N+](=O)[O-])cc2)n1 | 37* | -9 | 15 | 1 | -2 | -7% | -4%
COc1ccc(NC(=O)CCN2CCN(c3ccc(F)cc3)CC2)cc1 | 77* | -29 | 65* | 2 | -15 | 12% | 8%
COCCCNC(=O)c1ccc(-c2nc(CS(=O)(=O)c3ccc(C)cc3)c(C)o2)cc1 | x | -3 | 1 | x | x | x | x
COc1ccccc1CNc1nc2c(S(=O)(=O)c3ccccc3)nnn2c2ccc(Cl)cc12 | x | -8 | 3 | x | x | x | x
COc1ccc(NC(=O)CN(C)C(=O)c2ccccc2OC)cc1 | -3 | 2 | 0 | -1 | -1 | x | x
O=C(Nc1ccc(F)cc1)C1CC2CCC1C2 (stereo not given) | x | x | x | 13 | -4 | -10% | -6%
CCCSCCCNC(=O)C1CCN(c2nn3cc(-c4ccc(F)cc4)nc3s2)CC1 | x | -14 | -1 | x | x | x | x
Cc1nn(-c2ccccc2)c(C)c1/C=C/C(=O)OCC(=O)Nc1ncc(Cl)cc1Cl | -2 | 0 | -1 | -1 | 8 | x | x
CCN1C(=O)[C@H]2[C@@H](c3ccc(C)cc3)N3C(=O)N(c4ccc(C)cc4)C(=O)[C@@]3(Cc3ccc(Cl)cc3)[C@H]2C1=O | -18 | -11 | 45* | -3 | 2 | -10% | -4%
SMILES | D2 antag | D2 PAM-1 | D2 ag-1 | D2 ag-2 | D2 PAM-2 | D3 arrestin ag | D2 ag-3
COc1ccc(C(C(=O)NC2CCCCC2)N(C(=O)CCl)c2ccc(C)cc2)cc1 (stereo not given) | -5 | 2 | 3 | -8 | 15 | x | x
COc1cccc(N2CCN(Cc3cccnc3)CC2)c1 | -10 | -8 | 24 | 3 | -11 | x | x
Cc1nn(-c2ccccc2)c(C)c1/C=C/C(=O)OC(C)C(=O)Nc1ncc(Cl)cc1Cl (stereo not given) | -5 | -22 | 30* | -4 | -17 | 2% | 0%
CC(=O)OCC1=C[C@@H]2OC(=O)C3=CO[C@@H](O[C@@H]4O[C@H](CO)[C@@H](O)[C@H](O)[C@H]4O)[C@H]1[C@@H]32 | 4 | 1 | 0 | -2 | -5 | 1% | -3%
COc1ccc(Cl)c(NC(=O)NCCN2CCN(c3ccccc3)CC2)c1 | -12 | -35 | 17 | -1 | -3 | x | x
COc1ccc(OC)c(CN2CCN(C(=O)c3cccs3)CC2)c1 | 71* | -23 | 82* | 49* | u | 23% | u
COC(c1ccccc1)c1nnc(CCC(=O)N2CCCCCCC2)o1 (stereo not given) | -16 | 7 | -1 | 1 | 3 | x | x
CCOC(=O)c1cccc(NC(=O)NCCc2c(C)nn(C)c2C)c1 | x | -6 | 1 | x | x | x | x
CCCCn1c(N)c(N(CC)C(=O)c2cccc(OCc3ccccc3)c2)c(=O)[nH]c1=O | 8 | -12 | 0 | 8 | 5 | 20% | -3%
Cc1ccc(CN(C(=O)c2ccc(F)cc2)c2ccccn2)o1 | x | -10 | 1 | x | x | x | x
CCOC(=O)c1c(C)oc2nc(C)nc(NCc3cccc(Cl)c3)c12 | x | 3 | 1 | x | x | x | x
CSc1oc(-c2ccco2)nc1S(=O)(=O)c1ccccc1 | 4 | -6 | 0 | -4 | -4 | x | x
CN(C)S(=O)(=O)c1ccc(NC(=O)CN2CCN(c3ccccn3)CC2)cc1 | 30* | -18 | 65* | u | 15 | 1.4µM* | u
O=C(O)c1cccc(-n2c(/C=C/c3ccc([N+](=O)[O-])cc3)nc3ccccc3c2=O)c1 | 13 | 4 | 0 | -2 | 0 | 9% | 6%
Cc1cccc(CN2CCN(c3ncccn3)CC2)c1 | 83* | -30 | 87* | u | u | u | 7.9µM*
CCOC(=O)C1CCCN(C2CCN(Cc3nc(-c4ccccc4)no3)CC2)C1 (stereo not given) | -19 | -23 | 52* | 0 | -5 | 12% | 6%
CCCn1c(C2CCCN2c2nc(-c3cccc(Br)c3)cs2)nc2cc(Cl)c(Cl)cc21 (stereo not given) | 5 | -10 | 40* | -4 | -15 | 1% | 5%
NC(=O)NC(=O)COC(=O)[C@H](Cc1ccccc1)NC(=O)c1cccs1 | 10 | 4 | 17 | -2 | -19 | 14% | -5%
COc1ccccc1CNC(=O)c1ccc(CSc2nc3ccncc3n2Cc2cccc(F)c2)cc1 | x | -9 | 1 | x | x | x | x
Brc1cccc(OCCN2CCc3ccccc3C2)c1 | 96* | -31 | 52* | -4 | -2 | 25% | 1%

Source: PubChem
